The values below come from PubChem BioAssay (NCATS).

Each structure is given as a SMILES string. Several values for one entry are separate records, joined by “and”; a condition that tells them apart may be missing. Identical values can stand only once. Records with an inconclusive call do not appear. A structure can be active in one record and inactive in another. Activity calls are given as the source filed them. Calls come from the whole dose curve; as a rule, active = well fitted curve in the direction sought with a large enough effect; inconclusive = small, poorly fitted or top-dose-only effect, or another doubt; inactive = no such curve, though single readings can be large; an effect the other way counts as inactive or inconclusive.

Test [1] is described as follows: Identifying Small Molecule Inhibitors of Pancreatic Cancer Stem Cells (A278, Adherent) (AID 1259361). Note: nearly all actives have a fitted effect of over 35% in size. To be noted: series mostly up to 46.1 µM. A digest of the protocol:
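Monolayer and spheroid cultures are compared. Spheroids form over 14 days in stem cell medium on hydrogel-coated low-attachment plates, then are exposed to compound for 48 h before CellTiter-Glo luminescence.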

A short description of test [2]: P-glycoprotein substrates identified in KB-8-5-11 adenocarcinoma cell line, qHTS therapeutic library screen (AID 1346987). Note: nearly all actives have a fitted effect of over 65% in size. Note: potency is the fitted concentration of half-maximal effect. To be noted: KB-8-5-11 (P-gp overexpressing) viability, CellTiter-Glo, 72 h; series mostly up to 44.5 µM. The gist of the method: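 Steps: plate 500 KB-8-5-11 cells/well in DMEM + 10% FCS (colchicine removed); pin compounds in dose-response; incubate 72 h, 37 degree C, 5% CO2; add CellTiter-Glo, 5 min; read luminescence.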
(In qHTS, concentration-response curves come from the screen itself.)

Test [3] is described as follows: NS1 protein of Zika virus - qHTS assay to identify small molecule inhibitors in human HEK 293 cells (AID 1347053). Note: nearly all actives have a fitted effect of over 55% in size. Note: potency is the fitted concentration of half-maximal effect. The following applies: HEK293 ZIKV MR766 infection, NS1 TR-FRET, 24 h; series mostly up to 46.1 µM. The gist of the method:
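HEK 293; 20 h pre-culture, 37 C/5% CO2; cpd 1 h pre-infection; ZIKV MR766, MOI = 0.5, 24 h, 37 C; TR-FRET NS1 readout (two anti-NS1 Abs); norm. to no-virus vs infected.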

Test [4] is described as follows: qHTS of pediatric cancer cell lines to identify multiple opportunities for drug repurposing: Primary screen for TC32 cells (AID 1347089). Note: nearly all actives have a fitted effect of over 60% in size. Note: potency is the fitted concentration of half-maximal effect. To be noted: TC32 Ewing sarcoma viability, CellTiter-Glo luminescence, 48 h; series mostly up to 45.8 µM. A digest of the protocol:
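qHTS, TC32, 48 h drug treatment, CellTiter-Glo luminescence as a proxy for metabolically active cells; primary top concentration 46 µM (MIPE 11-pt, NPC 8-pt); confirmatory 11-pt.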

Test [5] can be described thus: qHTS of pediatric cancer cell lines to identify multiple opportunities for drug repurposing: Primary screen for DAOY cells (AID 1347090). Note: nearly all actives have a fitted effect of over 55% in size. Note: potency is the fitted concentration of half-maximal effect. To be noted: DAOY medulloblastoma viability, CellTiter-Glo luminescence, 48 h; series mostly up to 46 µM. The gist of the method: (§1)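 Viability measured as metabolically active cells via CellTiter-Glo luminescence following 48 hours of compound exposure, 11-point dilutions in confirmatory testing. 500-1,000 cells/well plated 5 hours before dosing; controls were DMSO and 2.3 µM bortezomib.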

Test [6] can be described thus: qHTS of pediatric cancer cell lines to identify multiple opportunities for drug repurposing: Primary screen for SJ-GBM2 cells (AID 1347091). Note: potency is the fitted concentration of half-maximal effect. The following applies: SJ-GBM2 viability, CellTiter-Glo luminescence, 48 h; series mostly up to 46 µM. The gist of the method:
as §1

Test [7] is described as follows: qHTS of pediatric cancer cell lines to identify multiple opportunities for drug repurposing: Primary screen for A673 cells (AID 1347092). Note: nearly all actives have a fitted effect of over 45% in size. Note: potency is the fitted concentration of half-maximal effect. To be noted: A673 Ewing sarcoma viability, CellTiter-Glo ATP luminescence, 48 h; series mostly up to 46 µM. A digest of the protocol:
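Luminescence from CellTiter-Glo, taken after 15 min at room temperature, served as the proxy for metabolically active cells following 48 h treatment. Both potency and efficacy were taken from curves fitted to the titration data.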

Test [8] in a line: qHTS of pediatric cancer cell lines to identify multiple opportunities for drug repurposing: Primary screen for SK-N-MC cells (AID 1347093). Note: potency is the fitted concentration of half-maximal effect. The following applies: SK-N-MC viability, CellTiter-Glo luminescence, 48 h; series mostly up to 46 µM. A digest of the protocol:
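Metabolically active cells were quantified by ATP-dependent luminescence (CellTiter-Glo, 15 min at room temperature) following 48 h treatment. Cells had been plated at 500-1,000 per well and settled for 5 h beforehand.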

Test [9] can be described thus: qHTS of pediatric cancer cell lines to identify multiple opportunities for drug repurposing: Primary screen for BT-37 cells (AID 1347094). Note: potency is the fitted concentration of half-maximal effect. To be noted: BT-37 viability, CellTiter-Glo luminescence, 48 h; series mostly up to 57.3 µM. A digest of the protocol:
(§2)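 Following a 5-hour attachment period, cells at 500-1,000/well received compounds and were cultured for 48 hours. CellTiter-Glo was added and luminescence read to estimate viable, metabolically active cells.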

Test [10] in a line: qHTS of pediatric cancer cell lines to identify multiple opportunities for drug repurposing: Primary screen for NB-EBc1 cells (AID 1347095). Note: potency is the fitted concentration of half-maximal effect. To be noted: NB-EBc1 neuroblastoma viability, CellTiter-Glo luminescence, 48 h; series mostly up to 46 µM. The gist of the method: as §2
Test [11] in a line: P-glycoprotein substrates identified in KB-3-1 adenocarcinoma cell line, qHTS therapeutic library screen (AID 1346986). Note: nearly all actives have a fitted effect of over 60% in size.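 Note: potency is the fitted concentration of half-maximal effect; potency is for cytotoxicity meaning loss of cell viability.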 The following applies: KB-3-1 parental cells viability, CellTiter-Glo, 72 h; series mostly up to 44.5 µM. A digest of the protocol:
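KB-3-1 parental and colchicine-selected P-gp-overexpressing KB-8-5-11 cells (colchicine omitted during assay), 500 cells/well, dosed in dose-response for 72 h at 37 °C; CellTiter-Glo luminescence. Cytotoxic: curve class -1.1 to -2.4, max response >50%, AC50 < 10 uM.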

A short description of test [12]: Identifying Small Molecule Inhibitors of Pancreatic Cancer Stem Cells (Panc1, Adherent) (AID 1259362).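 Note: compound exposure lasted 48 h before the viability read.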 The following applies: Potency: viability; series mostly up to 46.1 µM. A digest of the protocol: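 After a 4 h attachment period, compounds were pinned into wells and cultures held 48 h under standard incubator conditions. Viability was then measured as CellTiter-Glo luminescence following 10 min at room temperature.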

On to `CCCCc1nc2cc(C=CC(=O)NO)ccc2n1CCN(CC)CC`, for which the IC50 (viability decrease) in test [1] was 1180 nM (active). In addition, the Potency in test [2] is 7.43 µM (active); in test [4] it was 5870 nM (active); in [5], 3720 nM (active); in test [6], 469 nM (active); in [7], 118 nM (active); in test [8] it was 29.6 nM (active). Besides, the Potency in test [9] is 48.5 nM (active); in test [10], 590 nM (active). Moreover, the Potency result in [3] is “inactive”.
For the compound `COc1cc2c(Oc3ccc4[nH]c(C)cc4c3F)ncnc2cc1OCCCN1CCCC1`, the IC50 (viability decrease) in [1] is 16600 nM (active). For the same compound, the Potency is 23100 nM (active) in test [11]; 23.5 µM (active) and 18.4 µM (active) in test [2]; 18700 nM (active) in [5]; 18700 nM (active) in [7]; 24300 nM (active) in test [9]; 4180 nM (active) in test [10]. In addition, the Potency entry in test [3] was “inactive”.
For `N#Cc1c(O)c2c(-c3ccc(-c4ccccc4O)cc3)csc2[nH]c1=O`, the IC50 (viability decrease) entry in test [1] was “inactive”. Further, the Potency result in [12], in test [11], in test [2], in [3], in [4] and in [5] was “inactive” in each case. Also, the Potency result in test [9] and in [10] was “inactive” each time.
As to `CC1(C)O[C@@H]2C[C@@H]3[C@H]4C[C@@H](F)C5=CC(=O)C=C[C@]5(C)[C@@]4(F)[C@@H](O)C[C@]3(C)[C@]2(C(=O)CO)O1`, the Potency entry in [11], in [2], in [3], in test [4], in test [9] and in test [10] was “inactive” each time. Also, in [8], the Potency is 9350 nM (active).
As to `Cc1ccc(NC(=O)C2(c3ccc4c(c3)OC(F)(F)O4)CC2)nc1-c1cccc(C(=O)O)c1`, the Potency entry in test [11] was “inactive”. Also, the Potency in test [2] was 526 nM (active) and inactive; in test [3], 37.2 nM (active); in [4], 234 nM (active); in test [5] it was 469 nM (active); in test [7], 59 nM (active); in test [8] it was 46.9 nM (active). The Potency in test [9] is 38.5 nM (active); in [10], 66.2 nM (active).
`O=c1[nH]c(=O)n(C2CCCO2)cc1F` (stereo not given): the Potency result in test [11], in test [3], in test [4], in [5], in test [6] and in [7] was “inactive” throughout. Also, the Potency entry in [8] and in test [10] was “inactive” each time.
For `CC(=O)Nc1nc(C)c(-c2ccc(Cl)c(S(=O)(=O)NCCO)c2)s1`, the Potency in test [11] was 9200 nM (active); in test [4], 4150 nM (active); in test [5], 5900 nM (active); in [6] it was 1870 nM (active); in [7], 1870 nM (active); in [8], 132 nM (active). Moreover, the Potency in test [9] was 15300 nM (active); in test [10] it was 3720 nM (active). Moreover, in test [3], the Potency entry is “inactive”.
For `Cc1nc(N)ncc1-c1nc(N2CCOCC2)c2sc(C(C)(C)O)cc2n1`, the Potency in [11] is 1030 nM (active); in test [2], 1.48 µM (active) and 1.64 µM (active); in test [4], 2340 nM (active); in test [5], 935 nM (active); in [6], 1050 nM (active); in test [7], 1180 nM (active). Further, the Potency is 46.9 nM (active) in test [8], 6110 nM (active) in [9] and 590 nM (active) in test [10].
`CNC(=O)c1ccc(N2C(=S)N(c3cnc(C#N)c(C(F)(F)F)c3)C(=O)C23CCC3)cc1F`: the Potency result in [11], in test [2], in test [3] and in test [4] was “inactive” in each case. The Potency in test [5] was 935 nM (active); in [8] it was 1050 nM (active); in test [9], 19300 nM (active); in test [10], 7430 nM (active).
Turning to `CCOc1ccccc1OCCNC(C)Cc1ccc(OC)c(S(N)(=O)=O)c1` (stereo not given), the Potency entry in test [11], in [3], in [4], in [5], in test [8] and in [9] was “inactive” throughout. In test [10], the Potency entry is “inactive”.
For `Clc1cccc(-c2nnnn2Cc2cccnc2)c1Cl`, the Potency result in [11], in test [2], in test [3], in test [4], in [5] and in test [7] was “inactive” in each case. Besides, the Potency entry in test [9] and in test [10] was “inactive” throughout.
`CCCCCCCCCC(=O)N[C@@H](Cc1c[nH]c2ccccc12)C(=O)N[C@H](CC(N)=O)C(=O)N[C@@H](CC(=O)O)C(=O)N[C@@H]1C(=O)NCC(=O)N[C@@H](CCCN)C(=O)N[C@@H](CC(=O)O)C(=O)N[C@H](C)C(=O)N[C@@H](CC(=O)O)C(=O)NCC(=O)N[C@H](CO)C(=O)N[C@@H]([C@@H](C)CC(=O)O)C(=O)N[C@@H](CC(=O)c2ccccc2N)C(=O)O[C@@H]1C`: the Potency entry in [11], in test [3], in test [4], in test [5], in [6] and in test [7] was “inactive” each time. The Potency result in [9] and in test [10] was “inactive” each time.
`Cc1c(Cn2c(C)nc3c(C(=O)O)cc(N4CCOCC4)cc32)cccc1C(F)(F)F`: the Potency entry in test [11], in [2], in test [3], in test [4] and in test [6] was “inactive” throughout. Further, the Potency in [5] was 7430 nM (active); in test [8], 59 nM (active); in test [10], 14800 nM (active).
Consider `CC(C)Nc1cc(C(F)(F)F)cc2nc(NC(=O)c3cccnc3)nn12`, for which the Potency entry in test [11], in [2], in test [3], in test [4], in [5] and in [9] was “inactive” throughout. Moreover, the Potency entry in test [10] is “inactive”. In addition, the Potency in test [8] was 16600 nM (active).
As to `Cn1c(CNc2ccc(C(=N)N)cc2)nc2cc(C(=O)N(CCC(=O)O)c3ccccn3)ccc21`, the Potency result in [11], in test [2], in test [3], in [4], in test [5] and in [9] was “inactive” each time. For the same compound, in test [10], the Potency entry is “inactive”.
On to `Cc1cn2cc(C(=O)N(C)CCO)cc(N[C@@H]3CCOc4cccc(C)c43)c2n1`, for which the Potency result in test [11], in test [2], in [3], in test [4], in test [5] and in [7] was “inactive” each time. Moreover, the Potency result in test [8], in [9] and in [10] was “inactive” throughout.
`COc1ccc(-c2cc3c(C)nc(N)nc3n(C3CCC(OCCO)CC3)c2=O)cn1` (stereo not given): the Potency in test [11] is 184 nM (active); in test [3] it was 1480 nM (active); in test [4], 186 nM (active); in test [5] it was 118 nM (active); in [6], 23.5 nM (active); in test [7], 93.5 nM (active). Besides, the values for the Potency in test [8], in test [9] and in [10] were 5.3 nM (active), 243 nM (active) and 59 nM (active), respectively.
For the compound `Cc1cc(Nc2cc(NC(=O)c3c(Cl)cccc3Cl)ccn2)nc(N)n1`, the Potency in [11] is 326 nM (active); in test [2] it was 935 nM (active) and 1.16 µM (active); in test [3], 2350 nM (active); in test [4], 930 nM (active); in [5], 1480 nM (active); in test [6], 590 nM (active). For the same compound, the Potency in test [8] is 132 nM (active); in test [9], 544 nM (active); in [10], 332 nM (active).
